PubChem BioAssay
Activity calls are given as the source filed them. Unless noted, the rule behind the calls is not given here.

Key:
[1] = tested on: Wnt5a (protein binding on small-molecule microarray); assay: Wnt5a binders on small-molecule microarray, primary screen, biophysical, 635/667 nm fluorescence (AID 1142); details: 635 nm fluorescence, higher = more signal;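 note: fluorescence read at 667 nm with signal to noise per printed feature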
[2] = cell viability in Huh7 cells, primary screen, cytotoxicity control for HCV replication inhibitor project, CellTiter-Glo luminescence, basal, 48 h (AID 1143); details: Huh7 HCV replicon, higher = more signal, called active from +8 up or from −8 down;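 note: Huh7 hepatoma cells carrying a hepatitis C replication reporter with no stimulus; test concentration not given here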
[3] = P. aeruginosa biofilm formation inhibitors, primary screen, PAO1 strain, BacTiter-Glo luminescence, LB-PBS (AID 1144); details: 12 h, higher = more signal
[4] = CREB reporter modulators without forskolin, primary screen, cell-based, PC12, CRE-LacZ reporter, unstimulated (AID 1145); details: no forskolin, luminescence, 4.5 h, higher = more signal, called active from +8 up or from −8 down
[5] = CREB reporter modulators under forskolin, primary screen, cell-based, PC12, CRE-LacZ reporter, forskolin-stimulated (AID 1146); details: luminescence, 4.5 h, higher = more signal, called active from +8 up or from −8 down;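 note: PC12 cells with 6xCRE LacZ reporter stimulated by forskolin 10 µM; beta-galactosidase reporter signal reflecting CREB driven transcription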
[6] = target: Streptavidin (Streptomyces avidinii) (UniProt P22629); assay: streptavidin binders on small-molecule microarray, primary screen, artefact control for SMM compound annotation, biophysical, 635/667 nm fluorescence (AID 1147); details: streptavidin binding, higher = more signal;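 note: signal reflects streptavidin binding to arrayed compounds as a control protein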
[7] = small-molecule binders of probe aInhba, primary screen, biochemical, small-molecule microarray, 635/667 nm fluorescence (AID 1148); details: higher = more signal;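 note: score merges 667nm spot fluorescence with signal-to-noise for antibody binding to printed compounds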
Torsin-1A (Homo sapiens) [8] = target: Torsin-1A (Homo sapiens) (UniProt O14656); assay: torsin A binders from cell lysate, primary screen, small-molecule microarray, wild-type, 635/667 nm (AID 1149); details: COS7 hTOR1A-WT lysate, 635 nm fluorescence, higher = more signal
Torsin-1A (Homo sapiens) [9] = target: Torsin-1A (Homo sapiens) (UniProt O14656); assay: small-molecule binders of mutant TOR1A in lysate, primary screen, cell lysate, small-molecule microarray, COS7 lysate, 635/667 nm fluorescence (AID 1150); details: COS7 hTOR1A mutant lysate, 635 nm fluorescence, higher = more signal;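 note: score pools 667 nm emission and signal to noise measuring lysate protein binding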
[10] = tested on: Sonic hedgehog protein (Shh); assay: small-molecule binders of Shh protein, primary screen, biochemical, small-molecule microarray, 635/667 nm fluorescence (AID 1151); details: small-molecule microarray binding, 635 nm fluorescence; higher = more signal;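 note: Shh protein binding to compounds spotted on small-molecule microarray slides; score combines spot fluorescence intensity with signal-to-noise across triplicate slides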
[11] = E. coli DRC41 culture turbidity changes, primary screen, E. coli filamentation inducer project, strain DRC41, OD650, 48 h (AID 1152);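 note: E. coli MC1000 strain DRC41 lacking acrAB efflux pump and sulA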; details: E. coli DRC41 (acrAB sulA), higher = more signal, called active from +8 up or from −8 down
[12] = small-molecule binders of probe aLefty1, primary screen, biochemical, small-molecule microarray, 635/667 nm fluorescence (AID 1153); details: higher = more signal;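 note: score merges spot fluorescence with signal-to-noise ratio from the scanned slide images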
[13] = PSAC antagonists in infected red cells, primary screen, cell-based, P. falciparum Indochina, OD700, 1 h (AID 1154); details: P. falciparum Indochina infected RBC osmotic lysis, higher = more signal, called active from +8 up or from −8 down
[14] = PSAC antagonists in infected red cells, primary screen, cell-based, P. falciparum Indochina, OD700, 2 h (AID 1155);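 note: lysis reports solute entry through the parasite surface anion channel PSAC; channel blockers reduce lysis of infected cells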; details: P. falciparum Indochina infected erythrocytes, osmotic lysis OD700; higher = more signal, called active from +8 up or from −8 down
[15] = osmotic lysis modulators in infected erythrocytes, primary screen, PSAC antagonist project, cell-based, P. falciparum Indochina, OD700, 3 h (AID 1156); details: higher = more signal, called active from +8 up or from −8 down
[16] = PSAC antagonists in infected red cells, primary screen, cell-based, P. falciparum Indochina, OD700, 18 h (AID 1157); details: P. falciparum Indochina infected erythrocytes, osmotic lysis OD700, 18 h; higher = more signal, called active from +8 up or from −8 down
[17] = modulators of S6 phosphorylation in cells, primary screen, cell-based, A549, cytoblot, luminescence, serum-stimulated (AID 1158); details: A549 phospho-S6 cytoblot, 5 h, higher = more signal;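 note: serum-stimulated A549 lung adenocarcinoma cells; signal is phosphorylated S6 detected by cytoblot immunostaining with HRP secondary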
[18] = target: NADPH oxidase 2 (Homo sapiens) (UniProt P04839); assay: NOX2-dependent H2O2 signal modulators, primary screen, NOX inhibitor project, cell-based, HEK293-NOX2, PMA-stimulated, Amplex Red fluorescence (AID 1159); details: 45 min, higher = more signal, called active from +8 up or from −8 down; note: test concentration not given here
[19] = target: NADPH oxidase 4 (Homo sapiens) (UniProt Q9NPH5); assay: NOX4-dependent H2O2 signal modulators, primary screen, NOX inhibitor project, cell-based, HEK293-NOX4, tetracycline-induced, Amplex Red fluorescence (AID 1160); details: 45 min, higher = more signal, called active from +8 up or from −8 down
[20] = target: NADPH oxidase 5 (Homo sapiens) (UniProt Q96PH1); assay: NOX5-dependent H2O2 signal modulators, primary screen, NOX inhibitor project, cell-based, HEK293-NOX5, Amplex Red fluorescence (AID 1161); details: HEK293-NOX5, ionomycin, 45 min, higher = more signal
Chain of NADPH oxidase 5 (Homo sapiens) (Q96PH1 whole entry, looked up): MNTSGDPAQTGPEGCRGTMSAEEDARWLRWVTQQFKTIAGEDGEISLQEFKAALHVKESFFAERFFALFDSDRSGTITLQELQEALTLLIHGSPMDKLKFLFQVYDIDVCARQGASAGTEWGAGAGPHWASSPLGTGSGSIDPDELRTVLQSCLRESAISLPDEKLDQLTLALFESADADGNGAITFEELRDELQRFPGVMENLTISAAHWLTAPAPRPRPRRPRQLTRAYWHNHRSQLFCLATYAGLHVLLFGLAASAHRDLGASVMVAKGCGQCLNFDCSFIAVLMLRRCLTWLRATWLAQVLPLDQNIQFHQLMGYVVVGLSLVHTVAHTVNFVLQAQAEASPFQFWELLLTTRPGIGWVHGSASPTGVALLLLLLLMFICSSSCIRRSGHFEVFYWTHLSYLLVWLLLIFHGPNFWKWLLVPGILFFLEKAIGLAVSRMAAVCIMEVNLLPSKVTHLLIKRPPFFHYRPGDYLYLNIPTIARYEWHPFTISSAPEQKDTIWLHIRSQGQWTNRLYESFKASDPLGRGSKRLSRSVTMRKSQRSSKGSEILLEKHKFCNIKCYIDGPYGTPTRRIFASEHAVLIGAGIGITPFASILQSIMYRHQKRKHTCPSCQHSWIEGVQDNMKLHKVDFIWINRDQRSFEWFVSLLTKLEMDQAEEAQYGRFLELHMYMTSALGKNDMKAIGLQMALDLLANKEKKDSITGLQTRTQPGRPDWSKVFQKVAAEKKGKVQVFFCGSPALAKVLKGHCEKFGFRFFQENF

Chain of NADPH oxidase 2 (Homo sapiens) (P04839 whole entry, looked up): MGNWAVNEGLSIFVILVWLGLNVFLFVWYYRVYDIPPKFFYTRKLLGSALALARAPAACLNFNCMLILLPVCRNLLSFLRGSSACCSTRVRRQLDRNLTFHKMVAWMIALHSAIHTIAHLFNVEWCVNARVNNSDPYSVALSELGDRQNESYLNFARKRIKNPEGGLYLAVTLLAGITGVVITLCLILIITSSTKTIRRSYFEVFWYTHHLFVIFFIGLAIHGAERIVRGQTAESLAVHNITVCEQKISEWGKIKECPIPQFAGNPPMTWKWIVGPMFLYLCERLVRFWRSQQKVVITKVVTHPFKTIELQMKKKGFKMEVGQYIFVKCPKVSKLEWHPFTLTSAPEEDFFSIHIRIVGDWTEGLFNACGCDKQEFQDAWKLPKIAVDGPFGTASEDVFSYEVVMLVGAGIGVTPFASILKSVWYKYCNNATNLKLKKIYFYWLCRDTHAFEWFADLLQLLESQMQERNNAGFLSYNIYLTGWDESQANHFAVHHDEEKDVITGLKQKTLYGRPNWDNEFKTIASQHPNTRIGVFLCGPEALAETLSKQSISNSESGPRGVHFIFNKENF
Chain of Streptavidin (Streptomyces avidinii) (P22629 whole entry, looked up): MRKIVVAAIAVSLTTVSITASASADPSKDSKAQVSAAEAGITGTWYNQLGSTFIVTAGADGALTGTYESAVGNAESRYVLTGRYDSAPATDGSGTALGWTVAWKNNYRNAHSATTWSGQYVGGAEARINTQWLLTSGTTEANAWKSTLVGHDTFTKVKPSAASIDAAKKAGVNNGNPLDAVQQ
Chain of NADPH oxidase 4 (Homo sapiens) (Q9NPH5 whole entry, looked up): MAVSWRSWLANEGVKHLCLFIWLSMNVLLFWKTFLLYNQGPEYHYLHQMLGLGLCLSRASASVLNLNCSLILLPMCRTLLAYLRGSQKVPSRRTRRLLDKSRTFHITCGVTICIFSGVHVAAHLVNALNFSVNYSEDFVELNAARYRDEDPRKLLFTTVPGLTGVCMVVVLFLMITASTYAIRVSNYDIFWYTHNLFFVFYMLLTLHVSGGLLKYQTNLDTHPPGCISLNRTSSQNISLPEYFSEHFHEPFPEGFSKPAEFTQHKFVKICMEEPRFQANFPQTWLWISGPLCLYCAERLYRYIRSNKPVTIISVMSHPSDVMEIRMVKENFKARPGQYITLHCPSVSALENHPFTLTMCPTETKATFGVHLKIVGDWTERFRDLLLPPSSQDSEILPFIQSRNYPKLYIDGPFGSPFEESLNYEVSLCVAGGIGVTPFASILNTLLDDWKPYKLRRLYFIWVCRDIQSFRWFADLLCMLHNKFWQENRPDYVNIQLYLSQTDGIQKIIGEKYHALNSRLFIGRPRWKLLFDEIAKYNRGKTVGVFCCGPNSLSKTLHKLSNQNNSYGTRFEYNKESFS
Chain of Torsin-1A (Homo sapiens) (O14656 whole entry, looked up): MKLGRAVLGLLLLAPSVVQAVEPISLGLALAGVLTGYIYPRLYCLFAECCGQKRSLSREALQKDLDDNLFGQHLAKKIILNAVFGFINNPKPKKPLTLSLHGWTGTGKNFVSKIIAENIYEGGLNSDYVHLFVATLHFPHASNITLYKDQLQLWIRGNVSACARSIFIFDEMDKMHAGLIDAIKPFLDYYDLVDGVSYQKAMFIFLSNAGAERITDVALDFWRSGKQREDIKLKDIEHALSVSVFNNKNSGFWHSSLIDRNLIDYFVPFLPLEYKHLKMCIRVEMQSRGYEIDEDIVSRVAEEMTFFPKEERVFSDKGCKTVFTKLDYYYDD

Structure (SMILES)	composite z-score [1]	z-score [2]	z-score [3]	z-score [4]	z-score [5]	composite z-score [6]	composite z-score [7]	composite z-score (Torsin-1A (Homo sapiens) [8])	composite z-score (Torsin-1A (Homo sapiens) [9])	composite z-score [10]	z-score [11]	composite z-score [12]	z-score [13]	z-score [14]	z-score [15]	z-score [16]	z-score [17]	z-score [18]	z-score [19]	z-score [20]
O[C@@H](Cc1ccccc1)[C@@H](/C=C/c1ccccc1)NCc1ccccc1Br	-1.01	-0.626 (inactive)	-0.662 (inactive)	2.67 (inactive)	-2.09 (inactive)	-0.736	-0.205	-2.13	-1.9	-1.08	0.955 (inactive)	0.0927	1.18 (inactive)	0.411 (inactive)	1.35 (inactive)	0.205 (inactive)	0.747	-0.175 (inactive)	0.272 (inactive)	-0.921
C=CCC(OC(C)=O)[C@@H]1[C@@H](N(Cc2cc3ccccc3o2)C(=O)c2cccc3ccccc23)c2cc(OCCCO)ccc2N1C(=O)Cc1ccc2ccccc2c1 (stereo not given in full)	0.0744	-1.62 (inactive)	0.303 (inactive)	0.992 (inactive)	-0.333 (inactive)	0.435	-0.0589	-0.213	-0.146	0.191	-0.288 (inactive)	-0.0547	2.06 (inactive)	0.231 (inactive)	-0.336 (inactive)	0.332 (inactive)	0.778	0.39 (inactive)	-1.46 (inactive)	-2.19
COCCCNC(=O)[C@@]1(Cc2ccccc2I)c2ccccc2C(=O)N(Cc2ccccc2)[C@H]1c1ccc(CO)cc1	-0.433	-2.44 (inactive)	0.202 (inactive)	0.145 (inactive)	-1.06 (inactive)	-1.38	-0.176	-0.79	-0.332	-0.892	0.263 (inactive)	0.243	11.1 (active)	2.37 (inactive)	1.85 (inactive)	1.43 (inactive)	-0.231	0.0296 (inactive)	0.779 (inactive)	0.242
CC(C)N1C(=O)c2ccccc2[C@](C)(C(=O)NC2CC2)[C@@H]1c1ccc(CO)cc1	0.204	-0.997 (inactive)	-0.723 (inactive)	0.118 (inactive)	0.957 (inactive)	-0.166	-0.2	1.11	0.74	0.889	0.897 (inactive)	0.0451	0.838 (inactive)	0.122 (inactive)	-0.173 (inactive)	0.475 (inactive)	-0.0085	-0.987 (inactive)	-0.354 (inactive)	-0.547
CC(C)NC(=O)[C@@]1(c2ccc([N+](=O)[O-])cc2)CC(=O)N(C(C)C)[C@@H]1c1ccc(CO)cc1	-0.666	-3.49 (inactive)	-0.707 (inactive)	0.522 (inactive)	-0.205 (inactive)	-1.26	-0.203	0.592	1.28	-0.502	1.58 (inactive)	-0.82	1.93 (inactive)	-0.672 (inactive)	-0.641 (inactive)	-0.945 (inactive)	1.31	-0.379 (inactive)	0.354 (inactive)	0.0654
C[C@H]1C2[C@H](Cc3ccccc3)NC(=O)[C@]23C(=O)N[C@H](Cc2ccccc2)C(=O)N[C@H](Cc2ccccc2)C(=O)NC/C=C/CCC/C=C/C3[C@@H]2O[C@]12C (stereo not given in full)	0.127	-2 (inactive)	0.612 (inactive)	1.3 (inactive)	-0.696 (inactive)	-0.224	-0.149	0.299	0.225	0.843	0.655 (inactive)	-0.19	1.75 (inactive)	0.452 (inactive)	0.601 (inactive)	0.794 (inactive)	0.282	0.563 (inactive)	-0.312 (inactive)	0.875
O=[N+]([O-])c1ccc(C[n+]2ccc(CCCO)cc2)o1	0.98	-1.22 (inactive)	0.0757 (inactive)	0.0026 (inactive)	0.619 (inactive)	1.15	0.189	0.153	0.263	1.06	-0.934 (inactive)	-0.0162	1.21 (inactive)	0.331 (inactive)	0.616 (inactive)	0.377 (inactive)	0.437	0.00328 (inactive)	-3.09 (inactive)	-0.4
CN1C(=O)C2C=CC(C(O)C(C)(C)C)N(Nc3ccccc3)C2C1=O (stereo not given)	0.04	1.07 (inactive)	-0.101 (inactive)	0.24 (inactive)	0.124 (inactive)	0.0034	-0.157	0.392	-0.419	-0.624	-1.06 (inactive)	-0.0838	0.931 (inactive)	1.05 (inactive)	0.156 (inactive)	1.12 (inactive)	-1.04	-1.09 (inactive)	-3.48 (inactive)	-1.54
O=C1OCC=C[C@H]2OC34C=CCN(c5ccc6ccccc6c5)C(=O)[C@H]3N(CCO)C(=O)[C@@H]4[C@@H]12 (stereo not given in full)	-1.26	-0.168 (inactive)	1.89 (inactive)	1.14 (inactive)	0.492 (inactive)	-0.74	-0.0427	-2.04	-2.02	-0.25	-0.773 (inactive)	0.235	1.33 (inactive)	0.796 (inactive)	0.547 (inactive)	0.552 (inactive)	-0.572	1.53 (inactive)	1.05 (inactive)	1.46
